# Results reported in PMC4336329 (PLoS ONE, 2015).
# The campaign covered roughly 310,000 compounds. About 14,000 (4.5%) showed an effect of 50% or more. Effects have a minus sign here. The list comes from a sample in which strong results are over-represented; it also holds similar structures and randomly drawn compounds.
# Molecular target: human ether-à-go-go-related gene (hERG) potassium channel (human, UniProt Q12809)
# Assay: primary screen, population patch clamp on CHO cells stably expressing hERG; higher = less effect of the substance
# 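Further: peak tail current of the secondary pulse compared with the same well before compound.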
# Chain of human ether-à-go-go-related gene (hERG) potassium channel (Q12809 whole entry, looked up): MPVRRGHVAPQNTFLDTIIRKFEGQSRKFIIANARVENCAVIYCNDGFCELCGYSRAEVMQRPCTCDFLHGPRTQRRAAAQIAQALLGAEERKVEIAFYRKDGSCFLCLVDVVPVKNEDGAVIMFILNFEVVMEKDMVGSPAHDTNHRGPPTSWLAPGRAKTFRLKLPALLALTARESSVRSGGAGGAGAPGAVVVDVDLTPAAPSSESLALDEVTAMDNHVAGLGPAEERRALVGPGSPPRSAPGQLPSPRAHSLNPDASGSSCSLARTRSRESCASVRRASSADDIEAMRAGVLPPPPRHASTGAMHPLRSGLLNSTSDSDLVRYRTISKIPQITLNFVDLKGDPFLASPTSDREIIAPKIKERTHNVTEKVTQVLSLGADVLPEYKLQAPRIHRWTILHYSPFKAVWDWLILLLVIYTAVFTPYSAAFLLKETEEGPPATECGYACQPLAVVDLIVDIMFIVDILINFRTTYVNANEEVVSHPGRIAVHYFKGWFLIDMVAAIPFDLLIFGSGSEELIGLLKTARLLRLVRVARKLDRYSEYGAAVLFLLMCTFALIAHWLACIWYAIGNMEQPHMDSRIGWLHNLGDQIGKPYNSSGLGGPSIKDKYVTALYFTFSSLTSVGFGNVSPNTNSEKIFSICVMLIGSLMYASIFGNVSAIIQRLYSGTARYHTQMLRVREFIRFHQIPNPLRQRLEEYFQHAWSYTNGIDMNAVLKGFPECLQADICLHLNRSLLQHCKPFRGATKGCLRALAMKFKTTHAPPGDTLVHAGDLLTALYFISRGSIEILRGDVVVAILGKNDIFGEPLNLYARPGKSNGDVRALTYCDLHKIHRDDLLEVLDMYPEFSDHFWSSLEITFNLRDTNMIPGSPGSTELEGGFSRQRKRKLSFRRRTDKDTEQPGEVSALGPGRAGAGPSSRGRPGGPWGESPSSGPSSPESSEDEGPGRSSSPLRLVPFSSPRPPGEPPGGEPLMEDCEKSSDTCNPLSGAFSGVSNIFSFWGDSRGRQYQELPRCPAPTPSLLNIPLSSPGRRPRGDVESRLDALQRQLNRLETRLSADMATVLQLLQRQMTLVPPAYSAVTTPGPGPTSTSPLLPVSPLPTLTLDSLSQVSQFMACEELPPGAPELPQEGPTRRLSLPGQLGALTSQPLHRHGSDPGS
row,Structure (SMILES),"hERG current change (%, negative = inhibition) at 10uM [%]"
1,Nc1nccnc1C(=O)OCC(=O)N1CCN(S(=O)(=O)c2ccc(Cl)cc2)CC1,-15.4
2,Cc1nn(C)c(Oc2ccc(Cl)cc2)c1C(=O)O,12.8
3,Cn1ncnc2c(=O)n(C)c(=O)nc1-2,-2.67
4,Cc1sc(/C=C2\C(=O)ON=C2c2ccccc2)cc1Br,14.8
5,CC(C)c1cc(CN2CCN(Cc3ccc(F)c(F)c3)C(CCO)C2)[nH]n1 (stereo not shown),-52.4
6,COc1cccc(NC(=O)COC(=O)CC(NC(N)=O)c2ccc(Cl)cc2)c1 (stereo not shown),-2.18
7,O=C(CSc1nc(-c2ccccc2)cs1)Nc1nccs1,-8.07
8,Cc1cccnc1NC(=O)CNC(=O)COc1ccccc1,6.69
9,O=C(CC1SC(N2CCCCC2)=NC1=O)Nc1cccc(C(F)(F)F)c1 (stereo not shown),12.3
10,O=C(NCCCN1CCN(c2ccccc2F)CC1)Nc1ccc(F)cc1,-66.3
11,O=c1[nH]c(CN2CCN(c3ccc(F)cc3)CC2)nc2ccccc12,-15.1
12,Cc1occc1-c1nnc(SCC(=O)NCCc2ccccc2)o1,-11.5
13,CCN1CCN(c2ccc(S(=O)(=O)N3CCCCC3)cc2NC(=O)c2ccc([N+](=O)[O-])o2)CC1,-75.9
14,CCC(C)(C)NC(=O)C(c1ccncc1)N(Cc1ccc(C)cc1)C(=O)c1csnn1 (stereo not shown),-14.1
15,Cc1ccccc1CN1CCN(Cc2ccc3cccc(F)c3n2)CC1CCO (stereo not shown),-32.7
16,O=C(C1CCC(CNS(=O)(=O)c2cccc3nsnc23)CC1)N1CC=C(c2ccccc2)CC1 (stereo not shown),-10.3
17,O=C(CCNC(=O)c1ccc(Br)cc1)Nc1cccc(S(=O)(=O)N2CCCC2)c1,-32.7
18,CCCCCC[N+](C)(C)CC/C=C1/c2ccccc2Sc2ccc(Cl)cc21.[Br-],-75.2
19,S=C(NCc1ccc2c(c1)OCO2)NC1CCN(Cc2ccccc2)CC1,20.6
20,Cc1cccc(N2CCN(c3nnnn3-c3ccccc3)CC2C)c1 (stereo not shown),-10.8
21,CCC1(C)Cc2c(sc3nnn(CC(=O)Nc4cccc5ccccc45)c(=O)c23)CO1 (stereo not shown),3.09
22,CCOc1ccc(CN2CCN(C3CCSCC3)CC2CCO)cc1 (stereo not shown),-74.3

row,Structure (SMILES),"hERG current change (%, negative = inhibition) at 10uM [%]"
1,COc1cccc2c1c(NC(=O)Nc1ccc(F)cc1F)nn2C,15.3
2,CSc1ncccc1C(=O)OCC(=O)c1ccc(S(=O)(=O)N2CCCCC2)cc1,23.5
3,CSc1cccc(NC(=S)N(CCN(C)C)C(C)c2ccccn2)c1 (stereo not shown),-36.2
4,O=c1c2c3c(sc2[nH]c(=S)n1Cc1ccco1)CCC3,6.17
5,CCCCN(C)CCCNC(=O)c1cn(CC)c2ccc(S(=O)(=O)N3CCOCC3)cc2c1=O,10.3
6,CCOc1ccccc1N1CC(C(=O)N2CCOCC2)CC1=O (stereo not shown),13.9
7,CCN1C(=O)c2cccc3c(S(=O)(=O)N4CCC(C)CC4)ccc1c23,-16.8
8,Cc1ccccc1C(=O)Nc1cccc(C(=O)N/N=C/c2cc(Cl)cc([N+](=O)[O-])c2O)c1,7.34
9,CS(=O)(=O)N(CC(=O)Nc1ccccc1C(=O)NCc1ccco1)c1ccc2c(c1)OCCO2,-5.03
10,Cc1ccc(-n2ncc3c(=O)n(CC(=O)NC4CCCC4)cnc32)cc1C,5.66
11,Cc1ccc(OCC(=O)N2CCN(Cc3ccc([N+](=O)[O-])cc3)CC2)cc1.O=C(O)C(=O)O,-81.2
12,O=P(O)(O)O.c1ccc(CSCCc2ccncc2)cc1,-5.48
13,CCOC(=O)c1cn2nc(Oc3ccc(OC)cc3)ccc2n1,4.29
14,Cc1ccc(NCC(=O)Nc2cccc(F)c2)cc1S(=O)(=O)N1CCCCCC1,-22.6
15,Cc1nc(COc2ccc(C(=O)NCc3ccccc3CN3CCCCC3)cc2)cs1,-52.5
16,CC1CCC(NC(=O)CCS(=O)(=O)c2ccc3c(c2)CC(C)N3C(=O)C2CC2)CC1 (stereo not shown),7.85
17,O=C(CCN1C(=O)C2C3C=CC(C3)C2C1=O)N1CCN(c2ccccc2Cl)CC1 (stereo not shown),-57.2
18,O=C(CSc1nc(Nc2ccccc2)nc(N2CCOCC2)n1)N1CCCC1,-60.4
19,Cc1[nH]nc(-c2ccc(OCc3cnn(-c4ccccc4)c3)cc2O)c1Oc1ccc(F)cc1,22.6
20,CC(C)OCC1CC(CC(=O)Nc2ccc([N+](=O)[O-])cc2)C(=O)O1 (stereo not shown),-34.1
21,Cc1cccc(-c2nc(CS(=O)CC(=O)N3CC(C)CC(C)C3)c(C)o2)c1 (stereo not shown),-25.3
22,Cc1ccc(S(=O)(=O)N2CCOCC2)cc1C(=O)NCc1ccccc1CN1CCCC1,-53

row,Structure (SMILES),"hERG current change (%, negative = inhibition) at 10uM [%]"
1,CCN(CC)CCCNC(=O)c1sc2ncn(CC(=O)Nc3ccc(C)c(Cl)c3)c(=O)c2c1C,-13
2,Cc1ccc(S(=O)(=O)N2CCCC(C(=O)N3CCN(c4ccccc4)CC3)C2)cc1 (stereo not shown),-46.5
3,COc1ccc(COC(=O)Nc2c(SC)nsc2SC)cc1,11.5
4,CC(NC(=O)CCNS(=O)(=O)c1cccc2nsnc12)c1ccccc1 (stereo not shown),-8.74
5,Cc1ccccc1NC(=O)CCN1CCN(C/C=C/c2ccccc2)CC1,-78.9
6,O=C(Cc1ccccc1)NCC(=O)N1CCN(c2ccccc2)CC1,5.93
7,CCOC(=O)c1c(CN2CCN(CC#N)CC2)n(C)c2cc(Br)c(OC)cc12,10.9
8,CN(C)C1(CNC(=O)C2CCN(S(=O)(=O)c3c(Cl)cccc3Cl)CC2)CCCCC1,-67.5
9,CCNc1nc(NC(C)CC)nc(ON=C(C)C)n1 (stereo not shown),-2.23
10,COc1ccc(CN(C)C(=O)Cc2ccc(OC)c(S(=O)(=O)N3CCOCC3)c2)cc1,-20.4
11,CCN(CC)C(=S)Sc1c(-c2ccccc2)c2cc(Cl)ccc2[nH]c1=O,5.42
12,Cc1ccc(N2CC(C(=O)N3CCOCC3)CC2=O)cc1C (stereo not shown),6.52
13,CCC(C)C(NC(=O)OCc1ccccc1)C(=O)OCN1C(=O)c2ccccc2C1=O (stereo not shown),-2.01
14,CCN(C(=O)CSc1nc2ccc([N+](=O)[O-])cc2s1)C1CCS(=O)(=O)C1 (stereo not shown),-61.8
15,CCN(CC)C(=O)CSc1nc2ccccc2c(=O)n1CC1CCCCC1,-61
16,NC1=C([N+](=O)[O-])C(c2ccc3c(c2)OCO3)c2c(c3ccccc3oc2=O)O1 (stereo not shown),-21.3
17,COc1ccccc1N1CCN(C(=O)C(CC(C)C)NC(=O)C2CCCCC2)CC1 (stereo not shown),-16.6
18,C/C(=N\NC(=O)Nc1ccccc1)c1ccccc1,9.14
19,COc1ccc(-n2c(CN3CCC(C)CC3)nc3ccc([N+](=O)[O-])cc3c2=O)c(OC)c1,4.93
20,O=C(COC(=O)c1cccc(S(=O)(=O)N2CCOCC2)c1)Nc1ccc(Cl)cn1,-61.1
21,COc1ccc(C(=O)C[n+]2cccc(C)c2)cc1.[Br-],13
22,COc1ccc(OCC(=O)NCCCN2CCOCC2)cc1,10.7

row,Structure (SMILES),"hERG current change (%, negative = inhibition) at 10uM [%]"
1,CC(=O)Nc1ccc(SCC(=O)c2ccc(Br)s2)cc1,19.5
2,O=C(Nc1ccc(N2CCOCC2)c(Cl)c1)c1ccc(F)cc1,-3.11
3,COc1ccc2c(c1)c(C(=O)N1CCN(C)CC1)c(C)n2-c1ccccc1,-44
4,COCCn1c(C(=O)N2CCCC2)cc2c1C[C@H]1CN(C(=O)c3ccccc3)[C@@](Cc3ccc(F)cc3)(C(=O)OC)[C@@H]21,-39.3
5,Cc1ccc(N/C(N)=N/c2nc(C)cc(N3CCCCC3)n2)c(C)c1,-83
6,O=C(NCCC1CCCCN1S(=O)(=O)c1ccc(F)cc1)C(=O)NCc1ccccn1 (stereo not shown),-11.9
7,CN(C)S(=O)(=O)N1CCC(Oc2ccc(C(=O)N3CCCCCCC3)cc2)CC1,10.9
8,CCOC(=O)C1=C(C)N(C)C(=O)NC1c1ccccc1OC (stereo not shown),-12.1
9,CCN(Cc1ccncc1)C(=O)c1ccc(Br)o1,1.66
10,COc1ccccc1C(=O)Nc1cc(C)ccc1NC(=O)c1ccco1,-44.4
11,CCS(=O)(=O)NCc1nnc2n1-c1ccc(Cl)cc1C(c1ccccc1)=NC2,12.6
12,CCCC(C)NS(=O)(=O)c1ccccc1 (stereo not shown),-18.4
13,CN(C)c1ccc(C2(O)C(=O)c3ccccc3C2=O)cc1,23.4
14,Cc1cc(-c2ccc(C)c(S(=O)(=O)NCCN3CCC(C)CC3)c2)on1,-12.8
15,CCc1nc2ccc(C(=O)NCCCN3CCN(c4ccc(F)cc4)CC3)cc2nc1CC,-66.4
16,O=C(OCc1ccc([N+](=O)[O-])cc1)c1ccccn1,-28.2
17,COc1cc(CC(=O)OCC(=O)Nc2ccc3c(c2)OCCO3)cc(OC)c1OC,26
18,O=C(C1CCCN(S(=O)(=O)c2ccccc2)C1)N1CCCCC1 (stereo not shown),7.94
19,CCOC(=O)N1CCC(N2CCN(c3cc(C)ccc3C)CC2)CC1,-51.2
